Laboratory results: ChEMBL document CHEMBL1961873, “Compounds: GSK PKIS; Assays: Nanosyn kinase panel” (2012)

Target: Serine/threonine-protein kinase PLK1 (Homo sapiens) (UniProt P53350)
Conditions: at 1 µM
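Also: reported value is a mean PLK1 inhibition.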

Sequence of Serine/threonine-protein kinase PLK1 (Homo sapiens) (P53350 whole entry): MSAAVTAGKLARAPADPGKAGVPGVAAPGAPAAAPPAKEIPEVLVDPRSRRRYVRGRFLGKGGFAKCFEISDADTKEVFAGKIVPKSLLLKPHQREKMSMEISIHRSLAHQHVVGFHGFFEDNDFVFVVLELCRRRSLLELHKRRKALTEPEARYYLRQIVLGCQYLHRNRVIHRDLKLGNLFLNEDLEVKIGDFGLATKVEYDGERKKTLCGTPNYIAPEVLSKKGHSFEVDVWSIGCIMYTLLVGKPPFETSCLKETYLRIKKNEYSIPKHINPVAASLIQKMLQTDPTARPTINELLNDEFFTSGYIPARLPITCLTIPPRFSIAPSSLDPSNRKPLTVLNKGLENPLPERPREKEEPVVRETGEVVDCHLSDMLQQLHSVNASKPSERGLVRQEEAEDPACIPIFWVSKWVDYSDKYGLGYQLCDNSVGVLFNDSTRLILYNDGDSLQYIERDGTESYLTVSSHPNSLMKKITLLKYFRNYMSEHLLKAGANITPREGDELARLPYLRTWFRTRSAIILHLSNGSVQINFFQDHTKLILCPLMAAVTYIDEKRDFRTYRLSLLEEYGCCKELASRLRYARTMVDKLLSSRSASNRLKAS

SMILES	inhibition
CC(=O)Nc1cccc(C#Cc2cncnc2Nc2ccc(OCc3cccc(F)c3)c(Cl)c2)n1	-3.29%
O=C1NC(=O)C(c2ccccc2Cl)=C1Nc1cccc(O)c1	3.38%
COc1ccc2cc(-c3c(-c4ccncc4)nc(-c4ccc([S+](C)[O-])cc4)n3C)ccc2c1 (configuration not stated)	4.45%
NS(=O)(=O)c1ccc(N/N=C2\C(=O)Nc3ccc(C(=O)NCCc4c[nH]cn4)cc32)cc1	10.8%
CCCN1CCC=C(c2ccc(Nc3nc(Nc4ccccc4C(N)=O)c4cc[nH]c4n3)c(C)c2)C1	53.6%
CCn1c(-c2nonc2N)nc2cnc(Oc3cccc(NC(=O)c4ccc(OCCN5CCOCC5)cc4)c3)cc21	2.83%
CC1=C(C(=O)Nc2ccc3[nH]ncc3c2)C(c2ccc3ccccc3c2)CC(=O)N1 (configuration not stated)	1.98%
COc1cc(C)c(NC(=O)CN(C)C)cc1Nc1nc(Nc2cccc(F)c2C(N)=O)c2cc[nH]c2n1	92.2%
CN1CCC(C(=O)Nc2n[nH]c3nnc(-c4ccccc4)cc23)CC1	4.03%
CCN1CCC(CC(=O)Nc2n[nH]c3nc(-c4cccs4)c(Br)cc23)CC1	-3.47%
Nc1nc(-c2ccccn2)c(-c2ccc3ncccc3n2)s1	2.12%
[O-][S+]1CCN(Cc2ccc(-c3ccc4ncnc(Nc5ccc(OCc6ccccc6)c(F)c5)c4c3)o2)CC1	1.22%
N#Cc1c(NC(=O)c2cccc3ccccc23)sc2c1CCCC2	9.99%
COC(=O)Nc1nc2cc(Oc3cccc(NC(=O)Nc4cc(C(F)(F)F)ccc4F)c3)ccc2[nH]1	0.56%
O=C1NC(=O)C(c2ccc(Cl)cc2)=C1Nc1ccc(Cl)c(C(=O)O)c1	-2.04%
COc1cc2ncn(-c3cc(OCc4ccccc4C(F)(F)F)c(C(N)=O)s3)c2cc1OC	96.3%

SMILES	inhibition
Nc1ncnc2occ(-c3ccc(NC(=O)Nc4cccc(C(F)(F)F)c4)cc3)c12	5.99%
CNC(=O)c1cncc(/C=C/c2c(Cl)cccc2Cl)c1	7.28%
COc1ccc(-c2ccncc2)cc1C(N)=O	6.97%
NCc1ccc(-c2nc(-c3ccc(Cl)c(O)c3)c(-c3ccncc3)[nH]2)cc1	2.1%
Fc1cccc(COc2ccc(Nc3ncnc4cc(-c5ccc[nH]5)sc34)cc2Cl)c1	3.54%
Cc1ccc(NC(=O)c2ccnc(N3CCCC3)c2)cc1-c1ccc(C(=O)NCC2CC2)cc1	4.57%
Cc1cc(O)cc(C)c1/C=C/c1cncc(-c2nn[nH]n2)c1	4.38%
COc1ccccc1Nc1ncc(-c2ccccc2)o1	4.18%
CS(=O)(=O)CCNCc1ccc(-c2ccc3ncnc(Nc4ccc(OCc5ccccc5)c(Cl)c4)c3c2)o1	2.99%
CS(=O)(=O)Nc1ccc(N/C=C2\C(=O)Nc3ccccc32)cc1	-1.15%
NC(=O)c1ccc(-c2nc(-c3ccccn3)c(-c3ccc4c(c3)OCO4)[nH]2)cc1	2.1%
O=C1Nc2ccc(C(=O)c3ccco3)cc2C1=Cc1cc(Cl)c(O)c(Cl)c1	43.2%
COC(=O)Nc1nc2cc(Oc3ccc(NC(=O)Nc4cccc(C(=O)O)c4)cc3)ccc2[nH]1	0.8%
COc1cc(C=NNc2ncnc3c2cnn3-c2ccccc2)ccc1O	3.03%
COc1ccc(COc2ccc(Cc3cnc(N)nc3N)cc2OC)cc1	3.71%
NS(=O)(=O)c1cccc(-c2ccc3c(NC(=O)C4CC4)n[nH]c3c2)c1	-1.05%
